Measured values: PubChem BioAssay AID2716 (Broad Institute, 2010)
The whole screen tested about 320,000 compounds, of which about 3,300 (1%) were called active.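 The calls were made as follows: active = every valid replicate shows activation above 250% relative to neutral control wells; inactive = the rest, any valid replicate at or below 250%.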 The full list was thinned out, with actives kept by preference.

Experiment: restored growth of temperature-sensitive Mot1-301 yeast – S. cerevisiae, ATP luminescence, 38.5C, SUMOylation pathway inhibitor project, primary screen (AID 2716);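 also: OY570 slx delta 5 strain wells were the positive control but not used for scaling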
Conditions: S. cerevisiae Mot1-301 growth rescue, at 18.8 µM, active compounds read high, percent above DMSO median, 100 means doubled

SMILES	growth rescue
O=C(Cc1ccccc1Cl)N1CCOCC1	9.61% (inactive)
CCOc1ccc(-c2cn(S(=O)(=O)c3cccc4nsnc34)nc2N)cc1	8.29% (inactive)
COc1ccc(N(CC(=O)Nc2cc(OC)ccc2OC)S(=O)(=O)c2c(C)noc2C)cc1	0.112% (inactive)
O=C(O)CC(CC(=O)N1CCOCC1)c1ccccc1 (stereo not drawn)	-13.1% (inactive)
COc1ccc(OC)c(C(=O)NC(CC(N)=O)c2ccc(N3CCC(N4CCCCC4)CC3)c([N+](=O)[O-])c2)c1 (stereo not drawn)	-11.8% (inactive)
CCOc1ccc(/C=N/Nc2nncc(-c3ccccc3)n2)cc1OC	999% (active)
CC(=O)N1CCc2cc(Br)cc(S(=O)(=O)CCC(=O)Nc3c(C)n(C)n(-c4ccccc4)c3=O)c21	461% (active)
COc1cc(CC(=O)N2CCC(n3nccc3NC(=O)C3CC3)CC2)cc(OC)c1OC	7.3% (inactive)
Cc1ccc(NC(=O)COC(=O)CN2CCCCCC2=O)c(C)c1	2.83% (inactive)
O=C1C2N=NN(CC(=O)N3N=C(c4cccc5ccccc45)CC3c3ccccc3)C2C(=O)N1c1ccccc1 (stereo not drawn)	-6.23% (inactive)
CCC1(CC)NC(=O)N(CC(=O)OCC(=O)Nc2ccc(C(F)(F)F)cc2)C1=O	154% (inactive)
NC(=O)c1cc(S(=O)(=O)N2CCCC2)ccc1OCc1ccc(F)cc1	359% (active)
COc1ccc(OC)c(NC(=O)c2ccc3c(c2)C(=O)N(c2ccc(OC(C)=O)cc2)C3=O)c1	-1.05% (inactive)
Cc1cc(C)n(CCC(=O)N2CCN(S(=O)(=O)c3ccc(C)c(C)c3)CC2)n1	315% (active)
CCC/C=C(\CCC)C(NC(=O)Cc1ccccc1)c1ccc(C(=O)OC)cc1 (stereo not drawn)	-14.4% (inactive)
COc1ccc(CNCCCO)cc1OC	-14.2% (inactive)
CN1CCN(C(=O)c2ccc(-c3ccc(Br)cc3)o2)CC1	14% (inactive)
COc1cc(NC(=O)C2=CC(c3ccco3)=NS(=O)(=O)N2C)cc(OC)c1OC	446% (active)
Cc1ccc(Cc2nnc(SCC(=O)Nc3ccccc3C)[nH]c2=O)cc1	579% (active)
CCOc1ccc(N(CC)S(=O)(=O)c2cccc3nsnc23)cc1	487% (active)

SMILES	growth rescue
Cc1nc2ccc(C(=O)N(C)CC3CCCN(CCc4ccc(Cl)cc4)C3)cc2[nH]1 (stereo not drawn)	3.97% (inactive)
Nc1nc(SCCOc2ccccc2)n[nH]1	-18.7% (inactive)
CCOC(=O)c1c(S(=O)(=O)Nc2cccc(Cl)c2)c(C)n(C)c1C	-7.89% (inactive)
Cc1ccc(C(C(=O)NC2CCCCC2)N(C(=O)c2csnn2)C2CC2)o1 (stereo not drawn)	-6.5% (inactive)
Cc1ccc(S(=O)(=O)N(CC(=O)NCCSC2CCCCC2)c2ccccc2F)cc1	1.9% (inactive)
O=C(Nc1ccc(S(=O)(=O)Nc2ncccn2)cc1)C12CC3CC(CC(C3)C1)C2	35.6% (inactive)
CCOc1c(OC)cccc1C(=O)NCC1(c2ccccc2)CCCC1	1.09% (inactive)
O=C(NCC#CCSc1nnc(-c2cccc3ccccc23)o1)c1cccs1	-7.8% (inactive)
Cc1ccsc1C1C(C#N)=C(N)OC2=C1C(=O)CC(C)C2 (stereo not drawn)	-1.54% (inactive)
CCOC(=O)C1(Cc2cccc(OC)c2)CCN(C(C)COC)CC1 (stereo not drawn)	9.8% (inactive)
O=C(NCCc1ccco1)c1ccc(OCc2cn3ccccc3n2)cc1	-7.98% (inactive)
COc1ccccc1CNC(=O)COC(=O)CNS(=O)(=O)c1ccc(NC(C)=O)cc1	-0.994% (inactive)
COCC1CCN(C(=O)CCc2nnc(C3(c4ccc(Cl)cc4)CCC3)o2)C1 (stereo not drawn)	-10.9% (inactive)
Cc1cc(C)nc(SCc2nnc(SCC(=O)Nc3ncc(C)s3)n2Cc2ccco2)n1	-12% (inactive)
[O-][n+]1ccc(OCc2ccccc2)cc1	-10% (inactive)
CCN(CC)C(=O)C(=O)Nc1cccc(Br)c1	1.06% (inactive)
COc1cc(CN2CCNC(=O)C2CC(=O)NCCc2ncccc2C)cc(OC)c1 (stereo not drawn)	662% (active)
O=C(COc1ccc([N+](=O)[O-])cc1Cl)Nn1cnnc1	88.2% (inactive)
O=C(CSCc1cccs1)N1CCCC1	-5.87% (inactive)
CCOC(=O)c1cc(C(=O)Nc2ccc(S(=O)(=O)Nc3ccc(OC)cc3)cc2)nn1C	1.95% (inactive)

SMILES	growth rescue
O=C(O)C1C2C=CC(C2)C1C(=O)NCc1ccccc1 (stereo not drawn)	-11% (inactive)
COC(=O)Cn1cc(/C=C/[N+](=O)[O-])c2ccccc21	5.69% (inactive)
COC(=O)c1ccc(C(NC(=O)OCc2ccccc2)/C(F)=C/[C@@H](C)C(=O)O)cc1 (stereo partly drawn)	-2.48% (inactive)
COc1ccc(CCNC(=O)/C(C#N)=C2\N=C(NC(=O)c3cccs3)c3ccccc32)cc1	-22.6% (inactive)
O=C(O)Cn1c(Cc2ccccc2)nc2ccccc21	-4.16% (inactive)
Cc1csc2nc(O)c(C(=O)NCCN3CCOCC3)c(=O)n12	25.8% (inactive)
N/C(=N\OC(=O)Nc1ccccc1)c1ccno1	4.96% (inactive)
CCCCNC(=O)Cn1nc(C)c(S(=O)(=O)N2CCOCC2)c1C	-1.53% (inactive)
Cc1ccc(S(=O)(=O)N(C)C)cc1NC(=O)COC(=O)c1c(C)noc1C	358% (active)
CC1CC(C)CN(c2ccc(S(=O)(=O)N3CCOCC3)cc2)C1 (stereo not drawn)	18.2% (inactive)
COc1ccccc1-c1nn(Cc2ccccc2)cc1C(=O)N1CCN(c2ncccn2)CC1	-5.43% (inactive)
COC(=O)c1c(C)cc(O)c(C)c1O	2.55% (inactive)
Cc1ccc(S(=O)(=O)NC(=O)N2CCCN(Cc3ccc(F)cc3)CC2)cc1	290% (inactive)
Cc1ccc(S(=O)(=O)NC2CCCCCC2)cc1	297% (active)
CN1C(=O)CC(c2ccccc2)C1=O (stereo not drawn)	8.06% (inactive)
COc1ccc(-c2ccc(CCC(=O)O)n2NC(=O)c2ccc(C(C)(C)C)cc2)cc1	-8.8% (inactive)
COc1cccc(-n2c(SCC(=O)NC3CCCCC3)nc3n[nH]c(C)c3c2=N)c1	1070% (active)
NC(=O)c1nnsc1-c1ccc(-c2snnc2C(N)=O)cc1	18.5% (inactive)
